Measurements from PubChem BioAssay AID651658 (Broad Institute, 2012).
About 5,100 (1.5%) of roughly 340,000 compounds were called active. For the sample, actives were picked, then their nearest neighbours and some compounds at random. Values without a mark were called inactive.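 The calls were made as follows: active = mean Tm shift, scaled 0 neutral to 100 positive control, at about 1.3% or above, every replicate too (limit read from the data); inconclusive = no clear call, values can overlap the other calls; inactive = the rest.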

Each molecule was assayed against Fibroblast growth factor 22 (Homo sapiens) (UniProt Q9HCT0) (assay: binders of human FGF22 protein, primary screen, FGF22 synaptogenesis inhibitor project, biophysical, thermal shift, single point (AID 651658)). Details: recombinant FGF22 thermal shift, SYPRO orange fluorescence; at 9.99 µM; active compounds read high; percent of sucrose octasulfate shift, DMSO zero.
Fibroblast growth factor 22 (Homo sapiens), sequence (Q9HCT0 whole entry, looked up): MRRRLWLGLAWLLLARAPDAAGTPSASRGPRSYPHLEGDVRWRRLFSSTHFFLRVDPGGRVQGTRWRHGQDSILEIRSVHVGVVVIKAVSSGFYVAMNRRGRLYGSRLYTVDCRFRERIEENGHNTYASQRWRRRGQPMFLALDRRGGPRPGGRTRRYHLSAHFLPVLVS

Q: How did the activity (Tm shift, normalised) turn out when `NC(=O)c1ccc(NC(=O)COC(=O)c2c3c(nc4ccccc24)/C(=C\c2ccc4c(c2)OCO4)CCC3)cc1` was run?
A: -0.321%

Q: For `COc1ccccc1-c1ccc2c(c1)O[C@@H](CN(C)C(=O)Nc1ccccc1)[C@H](C)CN([C@@H](C)CO)S2(=O)=O`, which activity (Tm shift, normalised) is on record?
A: 0.048%

Q: `CCN1CCN(CC(=O)Nc2sc3c(c2C#N)CCC3)CC1` was tested. Which activity (Tm shift, normalised) did it give?
A: -0.078%

Q: With `O=C(C[C@H]1C(=O)N(c2ccc(F)c(F)c2)C[C@@H]1Cc1ccccc1)Nc1ccccc1` as the molecule, how does the activity (Tm shift, normalised) read?
A: -0.246%

Q: For `COc1ccc(NC(=O)N(C)C[C@@H]2OCCCC[C@@H](C)Oc3ccc(NC(=O)C4CCCCC4)cc3C(=O)N([C@@H](C)CO)C[C@@H]2C)cc1`, which activity (Tm shift, normalised) is on record?
A: -0.291%

Q: `Cc1cc(C)n(-c2nnc(N3CCN(c4ccccc4)CC3)nn2)n1` was tested. Which activity (Tm shift, normalised) did it give?
A: 0.536%

Q: How did the activity (Tm shift, normalised) turn out when `C[C@@H]1CN([C@@H](C)CO)C(=O)CCCn2cc(nn2)CO[C@@H]1CN(C)S(=O)(=O)c1ccccc1C#N` was run?
A: -0.156%

Q: Which activity (Tm shift, normalised) does the source give for `CC(C)c1cn([C@H]2C[C@@H]3O[C@H](CO)CC[C@@H]3O[C@@H]2CCc2ccc(C#CC3CCCCC3)cc2)nn1` here?
A: 0.095%

Q: `C[C@@H]1CN([C@@H](C)CO)S(=O)(=O)c2ccc(-c3ccncc3)cc2O[C@@H]1CN(C)C(=O)Nc1ccc(F)cc1` was tested. Which activity (Tm shift, normalised) did it give?
A: 1.27% (active)

Q: How did the activity (Tm shift, normalised) turn out when `C[C@@H]1CN([C@H](C)CO)C(=O)c2cc(NS(=O)(=O)c3cccs3)ccc2O[C@@H](C)CCCCO[C@@H]1CN(C)C(=O)c1ccncc1` was run?
A: -0.018%

Q: How did the activity (Tm shift, normalised) turn out when `Cc1ccc(S(=O)(=O)N(C)C[C@@H]2Oc3ccc(NS(=O)(=O)c4cccs4)cc3C(=O)N([C@@H](C)CO)C[C@H]2C)cc1` was run?
A: -0.456%

Q: With `COc1ccc2c3c(n(C)c2c1)[C@@H](CO)N(C(=O)c1cnccn1)CC31CCN(C(C)=O)CC1` as the molecule, how does the activity (Tm shift, normalised) read?
A: -0.238%

Q: Which activity (Tm shift, normalised) does the source give for `Cc1ccc(SCCC(=O)NCc2ccccn2)cc1` here?
A: 0.257%

Q: How did the activity (Tm shift, normalised) turn out when `C[C@@H]1CN([C@@H](C)CO)C(=O)Cc2cc(NS(C)(=O)=O)ccc2O[C@H]1CN(C)S(=O)(=O)c1ccc(F)cc1` was run?
A: 0.13%

Q: How did the activity (Tm shift, normalised) turn out when `Cc1cccc(C)c1NC(=O)C1(N(C(=O)c2ccccn2)c2ccc(O)cc2)CCCCC1` was run?
A: 43% (active)

Q: With `CCCNC(=O)N1CC2(CN(C(=O)c3cnccn3)C2)c2c([nH]c3cc(OC)ccc23)[C@@H]1CO` as the molecule, how does the activity (Tm shift, normalised) read?
A: 0.028%

Q: With `Cn1cnc(CCNC(=O)C[C@H]2CC[C@@H]3[C@H](COC[C@H](O)CN3C(=O)C3CC3)O2)c1` as the molecule, how does the activity (Tm shift, normalised) read?
A: -0.297%

Q: How did the activity (Tm shift, normalised) turn out when `Cc1cccc(-c2ccc([C@@H]3[C@H](CO)N4CCCCN(C(=O)c5ccc6c(c5)OCO6)C[C@@H]34)cc2)c1` was run?
A: -0.344%

Q: For `CCC(=O)N1C[C@@H](C)[C@@H](OC)CN(C)C(=O)c2ccc(NC(=O)C3CCCCC3)cc2OC[C@H]1C`, which activity (Tm shift, normalised) is on record?
A: 0.107%

Q: Which activity (Tm shift, normalised) does the source give for `CO[C@H]1CN(C)C(=O)c2cc(NC(=O)C3CCC3)ccc2OC[C@H](C)N(C)C[C@H]1C` here?
A: -0.155%

Q: `O=C(/C=C/c1c(F)cccc1Cl)Nc1nn[nH]n1` was tested. Which activity (Tm shift, normalised) did it give?
A: 43.2% (active)

Q: For `CNC(=O)C[C@H]1C(=O)N(Cc2ccccc2)C[C@@H]1CSC`, which activity (Tm shift, normalised) is on record?
A: 0.23%

Q: For `O=C(c1ccc2ccccc2n1)N1CCN(c2ccccc2Cl)CC1`, which activity (Tm shift, normalised) is on record?
A: 43.4% (active)

Q: Which activity (Tm shift, normalised) does the source give for `CCC1([N+](=O)[O-])COC(c2ccc(C)cc2)OC1` (stereo not drawn) here?
A: 43.3% (active)

Q: For `COc1ccc(NC(=O)CSc2nc(SC)ns2)c(OC)c1`, which activity (Tm shift, normalised) is on record?
A: 0.019%

Q: For `COC(=O)C1=C(C)N(C)C(=O)NC1c1ccc([N+](=O)[O-])o1` (stereo not drawn), which activity (Tm shift, normalised) is on record?
A: 43.8% (active)

Q: How did the activity (Tm shift, normalised) turn out when `O=C(COC(=O)c1ccc2c(c1)OCCO2)NCc1ccccc1Cl` was run?
A: -0.43%

Q: Which activity (Tm shift, normalised) does the source give for `O=C(NCCc1c[nH]c2ccc(Cl)cc12)c1ccc([N+](=O)[O-])cc1` here?
A: -0.153%

Q: `CC(=O)N1[C@@H](CO)[C@H](c2ccccc2)[C@@H]1CN(C)C(=O)CN1CCOCC1` was tested. Which activity (Tm shift, normalised) did it give?
A: 0.01%

Q: With `CCN(Cc1ccncc1)C(=O)CCc1ccccc1` as the molecule, how does the activity (Tm shift, normalised) read?
A: 0.094%

Q: `CC(=O)N1[C@@H](CO)[C@@H](c2ccc(C3=CCCC3)cc2)C12CN(C(=O)C1CC1)C2` was tested. Which activity (Tm shift, normalised) did it give?
A: -0.078%

Q: `Cc1cc(C)cc(NC(=O)C2CCCN(S(=O)(=O)c3ccc4[nH]c(=O)ccc4c3)C2)c1` (stereo not drawn) was tested. Which activity (Tm shift, normalised) did it give?
A: -0.297%

Q: How did the activity (Tm shift, normalised) turn out when `O=C(NCC1CCCCC1)NCC1CCCCC1` was run?
A: 0.197%

Q: Which activity (Tm shift, normalised) does the source give for `Cn1c(=O)cc(OCC(=O)N2CCN(c3ccccc3F)CC2)c2ccccc21` here?
A: 44% (active)

Q: For `COC(=O)c1cc(C(=O)N(Cc2ccccc2)c2ccccn2)cc([N+](=O)[O-])c1`, which activity (Tm shift, normalised) is on record?
A: 0.167%

Q: For `COc1ccccc1CNC(=O)COc1ccc(C)nc1[N+](=O)[O-]`, which activity (Tm shift, normalised) is on record?
A: 0.224%

Q: With `Cc1ccc2[nH]cc(CCNC(=O)c3ccc([N+](=O)[O-])cc3)c2c1` as the molecule, how does the activity (Tm shift, normalised) read?
A: 43.1% (active)

Q: `CCC(=O)Nc1ccc2c(c1)C(=O)N(C)C[C@H](OC)[C@H](C)CN(C(=O)c1ccccn1)[C@@H](C)CO2` was tested. Which activity (Tm shift, normalised) did it give?
A: 0.116%

Q: For `CNS(=O)(=O)c1ccc(C(=O)NCC(=O)NCCc2ccc3c(c2)OCCO3)cc1`, which activity (Tm shift, normalised) is on record?
A: 0.051%

Q: Which activity (Tm shift, normalised) does the source give for `COc1ccc(NC(=O)Nc2cccc3c2O[C@H](CN(C)S(=O)(=O)c2cn(C)cn2)[C@H](C)CN([C@@H](C)CO)C3=O)cc1` here?
A: -0.085%

Q: With `Cc1ccc(S(=O)(=O)NC2CCCCCC2)cc1` as the molecule, how does the activity (Tm shift, normalised) read?
A: 43% (active)

Q: How did the activity (Tm shift, normalised) turn out when `O=C(C[C@H]1C[C@@H]2c3cc(NS(=O)(=O)c4ccc(F)cc4)ccc3O[C@@H]2[C@@H](CO)O1)NCc1cccc(F)c1` was run?
A: -0.007%

Q: How did the activity (Tm shift, normalised) turn out when `O=C(C[C@@H]1CC[C@@H]2[C@H](COC[C@H](O)CN2S(=O)(=O)c2ccccc2F)O1)NCc1ccccc1F` was run?
A: -0.237%

Q: Which activity (Tm shift, normalised) does the source give for `Cc1ccc(C(=O)NC(=S)Nc2ccc(N3CCOCC3)cc2)cc1` here?
A: -0.25%

Q: Which activity (Tm shift, normalised) does the source give for `CCCNC(=O)N1C[C@@H](O)COC[C@H]2O[C@H](CC(=O)NCCCN3CCOCC3)CC[C@@H]21` here?
A: -0.348%

Q: Which activity (Tm shift, normalised) does the source give for `COc1cccc(CNC(=O)C[C@@H]2C=C[C@@H](NC(=O)C3CCC3)[C@@H](CO)O2)c1` here?
A: 0.068%

Q: `COc1ccc2c3c(n(C)c2c1)[C@H](CO)N(C)CC31CCN(C(=O)Nc2cccc(F)c2)CC1` was tested. Which activity (Tm shift, normalised) did it give?
A: 0.13%

Q: Which activity (Tm shift, normalised) does the source give for `CCc1noc(C)c1C(=O)OCC(=O)c1ccc(NC(=O)CC(C)C)cc1` here?
A: -0.332%
